Reference: PubChem BioAssay AID1255 (The Scripps Research Institute Molecular Screening Center, 2008)
Hit rate of the full screen: of about 1,200 compounds, about 330 (28%) were called active. Not all results are given here. Values without a mark were called inactive. Cut-off read from the data, not from the text of the source: active = inhibition above about 17%; inactive = the rest.

Biological target: Neuropeptide Y receptor type 2 (Homo sapiens) (UniProt P49146)
Assay: blockade of human NPY-Y2 in cells – HEK293-CNG cells, membrane potential fluorescence, triplicate, counter-screen for NPY-Y1 antagonist project, confirmation (AID 1255);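 note: 0% = DMSO with agonist challenge and 100% = reference antagonist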
Details: antagonism, at 3.6 µM, stronger effect = higher value, cells given NPY, then isoproterenol

Chain of Neuropeptide Y receptor type 2 (Homo sapiens) (P49146 whole entry, looked up): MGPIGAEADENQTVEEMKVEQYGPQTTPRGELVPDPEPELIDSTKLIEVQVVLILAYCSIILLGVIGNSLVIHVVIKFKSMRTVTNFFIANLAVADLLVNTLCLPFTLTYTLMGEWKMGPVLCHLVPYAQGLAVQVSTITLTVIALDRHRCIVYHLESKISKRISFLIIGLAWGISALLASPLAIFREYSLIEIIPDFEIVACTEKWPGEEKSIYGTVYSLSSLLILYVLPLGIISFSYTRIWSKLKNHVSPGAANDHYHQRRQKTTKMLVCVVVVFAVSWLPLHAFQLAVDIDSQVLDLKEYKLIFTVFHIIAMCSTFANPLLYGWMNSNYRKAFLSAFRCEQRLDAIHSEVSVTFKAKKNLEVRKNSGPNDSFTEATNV

SMILES	inhibition
CCCCCCCCn1c2c(c(=N)c3c1CCC3)CCCC2	44.6% (active)
COc1ccccc1N1CCN(C(=O)CN(Cc2ccc(Cl)cc2)S(C)(=O)=O)CC1	3.69%
COc1ccc(-c2[nH]nc(-c3ccccc3)c2-c2nc3ccccc3[nH]2)cc1	17%
Cc1nc(-c2ccccc2)sc1C(=O)/C=C/c1ccccc1	16.5%
CC(Oc1ccc2ccccc2c1)C(=O)NNC(=S)NC(=O)c1ccco1 (stereo not drawn)	10.2%
Cc1cc(C)c2[nH]c(=O)c(CN(Cc3ccccc3)C(=S)NCCCN(C)C)cc2c1	26.7% (active)
CS(=O)(=O)N1CCCC(C(=O)N2CCOCC2)C1 (stereo not drawn)	0.64%
COc1ccc(C(c2nnnn2C2CCCCC2)N2CCN(c3ccccc3F)CC2)cc1 (stereo not drawn)	10.2%
Cc1ccc(C(=O)N/C(=C/c2ccc(-c3cccc([N+](=O)[O-])c3)o2)C(=O)NCCCN(C)C)cc1	13.8%
CCOC(=O)N1CCN(S(=O)(=O)c2ccc(C(=O)Nc3ccc(F)cc3F)cc2)CC1	10.3%
Cc1ccc(-c2cc(C(=O)N3CCc4ccccc4C3)no2)cc1	12.8%
O=S(=O)(O)c1nc2ccccc2n1Cc1ccc(Cl)cc1	5.74%
CCN1CCN(CCNC(=O)c2ccc(/C=C3/Sc4ccccc4N(Cc4cccc(C)c4)C3=O)cc2)CC1	27% (active)
CCCSc1nc(NCc2ccco2)c2c3c(sc2n1)COC(C)(CC)C3 (stereo not drawn)	12.4%
O=C(NCCc1ccc2c(c1)OCCO2)c1cc2ccccc2o1	14.6%
O=C(CSc1nnnn1C1CCCC1)Nc1ccc2c(c1)OCCO2	7.69%
CCOC(=O)c1nn(-c2cccc(C)c2)cc1C(=O)c1ccccc1	6.78%
C/C(=N\NC(=S)NCc1ccccc1)c1ccc(Cl)cc1	5.13%
CC1CN(CCCOc2ccccc2-c2ccccc2)CC(C)O1 (stereo not drawn)	6.39%
CCCCc1c(O)nc2n(c1=O)CCS2	2.74%
Oc1ccc(-c2[nH]ncc2-c2nc3ccccc3s2)c(O)c1	3.58%
OCC1(CCc2ccccc2)CCN(Cc2ccc3nsnc3c2)CC1	9.39%
CCOC1CCCCC1NS(=O)(=O)c1ccc(Cl)cc1 (stereo not drawn)	1.15%

SMILES	inhibition
O=C(/C=C/c1ccco1)Nc1cccc(-c2nc3ccccc3[nH]2)c1	7.24%
NC(N)=N/N=C/c1ccc(OCc2ccc(Cl)cc2Cl)cc1	30.3% (active)
Cc1ccccc1Nc1scc(-c2ccc(Br)cc2)[n+]1-c1ccccc1C	12.3%
OC(COCCC12CC3CC(CC(C3)C1)C2)CN1CCCCC1 (stereo not drawn)	12.7%
Cc1ccc(Cn2c(NC(=O)c3ccco3)nc3ccccc32)cc1	24.2% (active)
CC(C)(C)NCc1cc(Br)ccc1OC1CCCC1	10.4%
O=C(CN1CCN(c2ncc(C(F)(F)F)cc2Cl)CC1)Nc1ccc2c(c1)OCO2	18.4% (active)
COC(=O)C1=C(Nc2ccc(C)cc2)C=C(C)C(C(=O)OC)C1c1ccc(F)cc1 (stereo not drawn)	15.2%
Cc1ccc(/C=N/NC(=O)COc2ccccc2-c2ccccc2)cc1	28.1% (active)
Cc1ccc(N2C(=O)C3N=NN(CC(=O)N4N=C(c5cccc6ccccc56)CC4c4ccccc4)C3C2=O)cc1 (stereo not drawn)	5.5%
c1ccc2c(NC3C4CC5CC(C4)CC3C5)nc(N3CCOCC3)nc2c1 (stereo not drawn)	30.1% (active)
O=C(Cc1cccs1)N(CC1CCCO1)C1(C(=O)NC2CCCCC2)CCCCC1 (stereo not drawn)	11.1%
Clc1ccccc1-c1cc(COc2ccc3ccccc3c2)no1	18.4% (active)
Cc1ccc(C(=O)C[n+]2cc(-c3ccccc3)n3c2CCCCC3)cc1	14.5%
COc1ccc(C2Nc3ccccc3C(=O)N2Cc2ccccc2)cc1Cn1nnc2ccccc21 (stereo not drawn)	8.37%
COc1ccc(C(=O)CSc2nnc(COc3ccccc3)n2Cc2ccco2)cc1	6.65%
Cc1cc(C(C)(C)C)oc1C(=O)N(CC(=O)NC1CCCC1)Cc1ccc(Cl)cc1	19.8% (active)
Cc1ccc(SCCC(=O)OCC(=O)Nc2ncc(Cl)cc2Cl)cc1	5.65%
COc1cccc(CNCCc2c[nH]c3ccccc23)c1OCc1ccccc1F	16.7%
CCCOc1ccc2c3c(c(=O)oc2c1OCCC)CCC3	15.6%
COC(=O)c1ccc(COC(=O)c2c(C)nn(Cc3ccccc3Cl)c2Cl)o1	8.24%
COc1ccccc1C1C2=C(COC2=O)Nc2cc3c(cc21)OCO3 (stereo not drawn)	10.6%
CC(=O)N1CC(C)c2scc(C)[n+]2-c2ccccc21 (stereo not drawn)	3.05%

SMILES	inhibition
Cc1ccc2nc(-c3ccccn3)cc(C(=O)Nc3ccc4c(c3)OCO4)c2c1	25.5% (active)
O=C1c2cccnc2C(Nc2ccc(S(=O)(=O)N3CCCCCC3)cc2)N1Cc1ccccc1 (stereo not drawn)	2.58%
CCCOC(=O)c1[nH]c2c(c1C)C(=O)CC(c1cccs1)C2 (stereo not drawn)	16.7%
CN(C)CCCCCN(C)Cc1cc2ccccc2o1	14.4%
O=C(NCCCN1CCOCC1)c1cnn2c(-c3ccccc3)cc(-c3ccccc3)nc12	18.8% (active)
COc1ccc(CCN(C(=O)COc2ccccc2)c2nc(-c3ccccc3)cs2)cc1OC	17.3% (active)
CCCC(=O)Nc1nc2ccc(NC(=O)c3c(F)c(F)c(OC)c(F)c3F)cc2s1	11.5%
CC(=O)OC(C)C[N+](C)(C)C (stereo not drawn)	12.9%
CCC(=O)c1c[nH]c(C(=O)NCC2CCCO2)c1 (stereo not drawn)	2.61%
CCS(=O)(=O)n1nc(-c2ccccc2)nc1SCc1ccccc1	13.4%
O=C(CSc1nc2cc3c(cc2c(=O)n1CCC1=CCCCC1)OCO3)NCc1ccco1	2.11%
COC(=O)c1ccc(C(NC(=O)OCc2ccccc2)/C(C)=C/[C@@H](C)C(=O)NCc2ccc(OC)c(OC)c2)cc1 (stereo partly drawn)	12.9%
c1ccc(-c2ccccc2OCCN2CCCCC2)cc1	6.63%
CC(C)Cn1cnc2c1c(=O)n(CC(O)c1ccccc1)c(=O)n2CC(C)C (stereo not drawn)	-0.53%
CCOC(=O)CSc1nc2c(sc(=S)n2CCc2ccccc2)c(=O)n1Cc1ccco1	14.4%
O=C(c1cc(-c2ccc(O)cc2)on1)N1CCCc2ccccc21	2.92%
Fc1ccc(-c2nnc(CSc3nnc(-c4ccc5c(c4)OCO5)o3)o2)cc1	9.04%
CCCCCCC(=O)Nc1nc(C)c(-c2csc(Nc3cccc(OC)c3)n2)s1	2.61%
CCCCn1nc(C(=O)N2CCc3ccccc32)c2ccccc2c1=O	3.7%
CC(Nc1nc(N2CCN(CCO)CC2)nc2ccccc12)c1ccccc1 (stereo not drawn)	10.1%
COc1cc2c(C(=O)N3CCN(C)CC3)c(CSc3ccccc3)n(C)c2cc1Br	19.6% (active)
CCc1ccc(CNC(=O)C2CCCN(c3nc4ccccc4o3)C2)cc1 (stereo not drawn)	11%
